Data published in ChEMBL document CHEMBL3988442, “University of Dundee, Small-Polar-MMV Screening Library” (2021).
For some of these results: Measured potencies and affinities stand elsewhere.

Tests used:
Parameters in all cases: scale not given: direction of the effect not stated beside the values
[1] = biological target: Protein translocase subunit SecA (Escherichia coli (strain K12)) (UniProt P10408); experiment: Assay to Identify E. coli SecA ATPase Inhibitors; format: functional; conditions: 30 µM
[2] = biological target: T1, Ubiquitin-activating enzyme e1, putative (Leishmania donovani (strain BPK282A1)) (UniProt E9BSI1); experiment: Leishmania donovani Ubiquitin Activating Enzyme (LdE1); format: functional; conditions: 30 µM
T1 sequence (whole entry): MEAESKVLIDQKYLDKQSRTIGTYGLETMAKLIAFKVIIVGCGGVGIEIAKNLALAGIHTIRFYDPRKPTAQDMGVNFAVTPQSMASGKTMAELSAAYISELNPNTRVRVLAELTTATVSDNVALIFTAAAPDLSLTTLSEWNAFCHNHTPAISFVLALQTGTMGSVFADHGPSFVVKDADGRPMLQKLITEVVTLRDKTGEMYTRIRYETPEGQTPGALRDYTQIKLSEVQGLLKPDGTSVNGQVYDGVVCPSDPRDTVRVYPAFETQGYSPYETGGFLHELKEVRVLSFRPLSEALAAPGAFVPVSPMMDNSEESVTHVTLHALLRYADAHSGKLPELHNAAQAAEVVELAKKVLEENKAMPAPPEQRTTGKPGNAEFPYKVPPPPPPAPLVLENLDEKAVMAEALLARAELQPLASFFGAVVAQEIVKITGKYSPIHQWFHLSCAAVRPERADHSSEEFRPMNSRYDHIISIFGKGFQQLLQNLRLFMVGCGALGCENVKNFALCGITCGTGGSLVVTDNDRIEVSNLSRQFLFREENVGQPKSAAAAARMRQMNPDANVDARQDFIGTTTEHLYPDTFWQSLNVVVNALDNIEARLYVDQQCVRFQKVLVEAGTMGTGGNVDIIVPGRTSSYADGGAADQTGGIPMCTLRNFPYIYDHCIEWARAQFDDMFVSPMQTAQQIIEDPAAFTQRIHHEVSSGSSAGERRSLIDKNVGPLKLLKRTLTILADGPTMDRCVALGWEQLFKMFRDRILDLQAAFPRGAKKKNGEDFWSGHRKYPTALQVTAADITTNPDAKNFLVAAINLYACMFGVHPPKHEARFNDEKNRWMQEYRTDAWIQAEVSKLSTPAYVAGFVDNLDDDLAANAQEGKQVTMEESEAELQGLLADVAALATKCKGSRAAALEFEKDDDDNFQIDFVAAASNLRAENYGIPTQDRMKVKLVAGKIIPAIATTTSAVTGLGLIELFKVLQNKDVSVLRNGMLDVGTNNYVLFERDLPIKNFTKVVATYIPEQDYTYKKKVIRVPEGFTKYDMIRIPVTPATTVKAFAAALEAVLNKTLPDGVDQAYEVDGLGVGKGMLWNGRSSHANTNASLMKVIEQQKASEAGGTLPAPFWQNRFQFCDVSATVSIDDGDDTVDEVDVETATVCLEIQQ

[3] = biological target: AMP-activated protein kinase, AMPK (Homo sapiens) (UniProt P54646+O43741+P54619+Q9UGJ0+Q9Y478+Q13131+Q9UGI9); experiment: AMP-dependent Kinase enzyme assay. An in vitro enzyme assay that detects ADP turnover that is directly proportional to AMPK activity. This uses naive AMPK that is activated during the assay with MK-8722; format: functional; conditions: 30 µM
[4] = biological target: Sialic acid-binding Ig-like lectin 9 (Homo sapiens) (UniProt Q9Y336); experiment: Hs-Siglec9 ALPHAscreen SOP 20170721; conditions: 10 µM
Trypanosoma cruzi = experiment: Trypanosoma cruzi phosphomannomutase and mannose-1-phosphate guanylyltransferase assay; format: functional; conditions: 10 µM
[5] = biological target: T2, Arginase-2, mitochondrial (Homo sapiens) (UniProt P78540); experiment: in vitro enzyme assay to detect the production of urea directly proportional to the activity of Arginase II; format: functional; conditions: 33.3 µM; note: in the data most compounds retested in dose-response had high values
T2 sequence (whole entry): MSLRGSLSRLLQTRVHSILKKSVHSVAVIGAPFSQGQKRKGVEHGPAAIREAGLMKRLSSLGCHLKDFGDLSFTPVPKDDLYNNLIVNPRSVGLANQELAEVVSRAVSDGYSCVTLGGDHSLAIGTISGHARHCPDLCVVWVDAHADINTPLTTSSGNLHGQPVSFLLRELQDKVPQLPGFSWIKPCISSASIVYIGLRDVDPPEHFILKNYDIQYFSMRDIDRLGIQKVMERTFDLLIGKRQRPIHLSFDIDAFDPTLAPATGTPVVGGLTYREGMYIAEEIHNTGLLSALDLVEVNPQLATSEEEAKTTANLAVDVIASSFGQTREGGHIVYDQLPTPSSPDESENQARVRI

[6] = biological target: T3, Proteasome subunit beta (Trypanosoma cruzi) (UniProt O96673); experiment: Trypanosoma cruzi proteasome chymotrypsin-like activity (TcProtChymo) assay.; note: in the data most compounds retested in dose-response had high values; format: functional; conditions: 9.37 µM
T3 sequence (whole entry): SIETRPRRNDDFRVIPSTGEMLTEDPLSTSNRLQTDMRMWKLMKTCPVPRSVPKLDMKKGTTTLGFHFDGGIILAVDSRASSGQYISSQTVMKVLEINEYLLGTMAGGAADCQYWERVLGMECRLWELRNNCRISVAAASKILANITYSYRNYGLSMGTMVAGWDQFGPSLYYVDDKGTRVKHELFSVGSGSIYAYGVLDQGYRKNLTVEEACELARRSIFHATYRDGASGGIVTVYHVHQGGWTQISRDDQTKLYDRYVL

Homo sapiens = species on record: Homo sapiens; experiment: To identify inhibition of the IFN signalling (Jak-Stat) pathway via expression of an eGFP reporter gene under the control of an IFN-stimulated response element (ISRE) containing MxA promoter.; format: functional; conditions: 30 µM
[7] = biological target: T4, Tyrosyl-tRNA synthetase, putative (Trypanosoma cruzi (strain CL Brener)) (UniProt Q4DSP6); experiment: Trypanosoma cruzi tyrosyl tRNA synthetase (TcYRS) _High Tyrosine SOP; format: functional; conditions: 30 µM; note: in the data most compounds retested in dose-response had high values
T4 sequence (whole entry): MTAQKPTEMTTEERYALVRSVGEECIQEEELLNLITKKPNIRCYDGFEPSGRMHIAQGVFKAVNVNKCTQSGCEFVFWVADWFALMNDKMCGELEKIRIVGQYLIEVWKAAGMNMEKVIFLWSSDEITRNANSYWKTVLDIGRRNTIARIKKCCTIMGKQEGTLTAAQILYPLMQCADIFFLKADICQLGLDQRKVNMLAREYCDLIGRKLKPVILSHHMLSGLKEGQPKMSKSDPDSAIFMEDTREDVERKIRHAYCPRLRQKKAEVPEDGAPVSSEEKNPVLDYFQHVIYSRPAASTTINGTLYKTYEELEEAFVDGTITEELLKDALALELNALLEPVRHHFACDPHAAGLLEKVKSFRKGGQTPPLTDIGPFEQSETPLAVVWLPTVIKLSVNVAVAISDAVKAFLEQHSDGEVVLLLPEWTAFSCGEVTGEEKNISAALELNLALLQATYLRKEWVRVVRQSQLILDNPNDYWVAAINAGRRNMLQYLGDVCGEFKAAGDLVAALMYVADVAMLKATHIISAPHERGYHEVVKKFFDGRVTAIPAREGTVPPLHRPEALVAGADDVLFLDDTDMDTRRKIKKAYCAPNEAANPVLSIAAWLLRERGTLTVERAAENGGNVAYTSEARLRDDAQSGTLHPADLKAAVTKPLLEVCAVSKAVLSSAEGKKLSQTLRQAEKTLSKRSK

[8] = biological target: T4, Tyrosyl-tRNA synthetase, putative (Trypanosoma cruzi (strain CL Brener)); experiment: Trypanosoma cruzi tyrosyl tRNA synthetase (TcYRS) SOP; format: functional; conditions: 30 µM
[9] = biological target: Chromo domain-containing protein 1 (Saccharomyces cerevisiae (strain ATCC 204508 / S288c) (Baker's yeast)) (UniProt P32657); experiment: ScCHD-1 Enzyme Inhibition Assay; format: functional; conditions: 30 µM; note: in the data most compounds retested in dose-response had high values
Sequence of Chromo domain-containing protein 1 (Saccharomyces cerevisiae (strain ATCC 204508 / S288c) (Baker's yeast)) (P32657 whole entry, the tested form may be a part): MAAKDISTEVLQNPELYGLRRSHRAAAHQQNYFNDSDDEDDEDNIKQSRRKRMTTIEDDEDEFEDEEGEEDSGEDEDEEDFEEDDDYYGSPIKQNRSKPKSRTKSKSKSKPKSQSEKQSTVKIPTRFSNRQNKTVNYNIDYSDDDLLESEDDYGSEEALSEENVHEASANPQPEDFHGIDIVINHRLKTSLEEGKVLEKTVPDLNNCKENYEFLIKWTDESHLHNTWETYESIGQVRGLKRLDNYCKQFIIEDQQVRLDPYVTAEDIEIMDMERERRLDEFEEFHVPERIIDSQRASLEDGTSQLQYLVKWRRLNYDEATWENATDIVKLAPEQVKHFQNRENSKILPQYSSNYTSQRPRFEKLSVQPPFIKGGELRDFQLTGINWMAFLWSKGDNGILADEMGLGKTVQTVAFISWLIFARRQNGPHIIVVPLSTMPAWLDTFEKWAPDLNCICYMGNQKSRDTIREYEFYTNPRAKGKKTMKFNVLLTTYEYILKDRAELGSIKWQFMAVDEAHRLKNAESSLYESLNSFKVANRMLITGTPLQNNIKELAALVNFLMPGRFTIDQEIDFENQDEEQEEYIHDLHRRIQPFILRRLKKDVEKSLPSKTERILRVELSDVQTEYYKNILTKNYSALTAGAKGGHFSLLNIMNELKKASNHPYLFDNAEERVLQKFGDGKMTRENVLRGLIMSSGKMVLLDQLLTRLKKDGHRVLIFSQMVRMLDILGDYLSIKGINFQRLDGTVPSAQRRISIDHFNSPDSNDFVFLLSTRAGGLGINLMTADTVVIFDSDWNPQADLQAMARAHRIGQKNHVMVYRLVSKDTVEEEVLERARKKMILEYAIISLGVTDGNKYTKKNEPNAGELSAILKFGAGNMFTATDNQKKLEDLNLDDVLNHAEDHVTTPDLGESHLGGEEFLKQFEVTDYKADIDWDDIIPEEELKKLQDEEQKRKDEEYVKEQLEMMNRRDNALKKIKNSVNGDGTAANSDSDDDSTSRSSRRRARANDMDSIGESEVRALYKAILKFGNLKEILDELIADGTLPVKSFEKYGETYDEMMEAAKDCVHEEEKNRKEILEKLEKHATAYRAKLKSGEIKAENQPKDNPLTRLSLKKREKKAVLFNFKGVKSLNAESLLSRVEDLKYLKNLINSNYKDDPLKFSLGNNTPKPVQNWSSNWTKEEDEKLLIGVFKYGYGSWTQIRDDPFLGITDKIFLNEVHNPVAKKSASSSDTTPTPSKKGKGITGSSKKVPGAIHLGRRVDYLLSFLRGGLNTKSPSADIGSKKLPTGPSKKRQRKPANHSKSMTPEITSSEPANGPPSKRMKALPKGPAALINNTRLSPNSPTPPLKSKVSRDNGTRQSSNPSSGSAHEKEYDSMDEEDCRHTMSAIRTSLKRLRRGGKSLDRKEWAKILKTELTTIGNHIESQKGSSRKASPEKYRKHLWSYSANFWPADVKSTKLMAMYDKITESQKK

Sequence of Protein translocase subunit SecA (Escherichia coli (strain K12)) (P10408 whole entry): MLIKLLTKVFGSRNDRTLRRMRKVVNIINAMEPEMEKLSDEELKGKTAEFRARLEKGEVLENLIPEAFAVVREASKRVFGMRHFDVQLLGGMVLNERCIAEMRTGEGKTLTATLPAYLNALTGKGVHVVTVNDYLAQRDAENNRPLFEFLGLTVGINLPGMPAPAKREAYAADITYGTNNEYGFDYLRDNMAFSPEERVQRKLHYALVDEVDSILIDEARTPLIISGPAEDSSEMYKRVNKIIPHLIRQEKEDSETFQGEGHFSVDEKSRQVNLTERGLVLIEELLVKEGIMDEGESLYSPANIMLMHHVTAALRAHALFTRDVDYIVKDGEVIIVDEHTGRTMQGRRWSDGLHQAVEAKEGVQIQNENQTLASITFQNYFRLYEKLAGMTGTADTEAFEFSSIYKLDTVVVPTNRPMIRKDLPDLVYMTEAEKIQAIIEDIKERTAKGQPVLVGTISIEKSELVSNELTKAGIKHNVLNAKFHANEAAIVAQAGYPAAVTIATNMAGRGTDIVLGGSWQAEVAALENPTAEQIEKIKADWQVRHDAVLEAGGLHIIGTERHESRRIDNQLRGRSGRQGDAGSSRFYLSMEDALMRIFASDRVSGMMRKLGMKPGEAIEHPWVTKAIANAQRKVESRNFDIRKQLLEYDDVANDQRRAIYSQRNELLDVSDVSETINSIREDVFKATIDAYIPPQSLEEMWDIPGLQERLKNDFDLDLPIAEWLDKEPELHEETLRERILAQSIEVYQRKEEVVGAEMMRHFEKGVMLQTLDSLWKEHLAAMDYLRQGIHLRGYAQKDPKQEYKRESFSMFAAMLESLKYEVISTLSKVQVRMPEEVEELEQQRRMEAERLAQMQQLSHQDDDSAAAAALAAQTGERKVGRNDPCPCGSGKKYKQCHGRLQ
Sequence of Sialic acid-binding Ig-like lectin 9 (Homo sapiens) (Q9Y336 whole entry): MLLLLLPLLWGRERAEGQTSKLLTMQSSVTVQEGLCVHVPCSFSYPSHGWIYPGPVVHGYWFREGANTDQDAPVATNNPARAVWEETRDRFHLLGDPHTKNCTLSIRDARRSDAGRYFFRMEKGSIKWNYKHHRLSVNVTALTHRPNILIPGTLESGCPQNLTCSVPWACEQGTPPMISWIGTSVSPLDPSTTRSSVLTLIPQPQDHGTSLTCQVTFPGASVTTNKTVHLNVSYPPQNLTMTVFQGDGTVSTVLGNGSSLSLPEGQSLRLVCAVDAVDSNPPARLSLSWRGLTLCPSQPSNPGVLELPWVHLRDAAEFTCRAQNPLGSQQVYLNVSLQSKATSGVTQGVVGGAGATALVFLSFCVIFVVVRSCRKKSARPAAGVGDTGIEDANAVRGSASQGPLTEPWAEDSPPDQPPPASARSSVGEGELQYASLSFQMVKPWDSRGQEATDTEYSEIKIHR

| SMILES | Percent Effect [1] | Percent Effect [2] | Percent Effect [3] | Percent Effect [4] | Percent Effect (Trypanosoma cruzi) | Percent Effect [5] | Percent Effect [6] | Percent Effect (Homo sapiens) | Percent Effect [7] | Percent Effect [8] | Percent Effect [9] |
| --- | --- | --- | --- | --- | --- | --- | --- | --- | --- | --- | --- |
| O=S(=O)(N(Cc1ccccn1)C1CC1)N1CCCC1c1ccco1 (stereo not drawn) | -4.42% | 16.2% | 0.691% | 9.84% | 5.66% | -2.77% | 0.359% | 5.33% | 3.96% | 18.3% | -5.26% |
| Cn1c(Cn2ccnc2)nnc1C1CCN(Cc2cccnc2N)CC1 | -2.31% | -9.72% | 1.79% | -9.15% | -2.62% | 3.53% | 9.12% | -8.94% | 2.1% | 2.56% | -3.65% |
| Cc1ccc(CC(=O)N2CCCC(c3cc(C)[nH]n3)C2)cn1 (stereo not drawn) | -4.35% | 13.5% | -1.96% | 17.6% | 5.66% | -4.25% | 3.77% | 12.1% | 3.96% | 15.8% | -0.933% |
| COc1ccccc1CN1C(=O)O[C@@H]2CN(c3nccs3)C[C@@H]21 | -8.53% | 0% | 2% | 2.51% | -5.75% | -3.12% | 11.2% | 15.3% | 2.73% | 3.7% | -3.84% |
| CCCc1n[nH]c(C2CN(C(=O)c3cc(F)ccc3OC)CCO2)n1 (stereo not drawn) | -5.9% | 7.89% | -0.379% | 3.53% | 2.33% | -2.52% | 3.3% | -17.2% | 6.4% | 11.1% | -4.7% |
| Cc1cc(N2CCN(C(=O)c3cc(Cl)c[nH]3)CC2)nc(N)n1 | 0.0114% | 8.22% | -3.11% | 13.8% | 5.36% | -2.4% | 15.3% | 17.5% | 10.4% | 13.6% | -0.523% |
| CN(Cc1ccccc1)C1(C(=O)O)Cc2ccccc2C1 | -3.87% | 2.67% | -2.42% | 1.78% | -3.6% | 3.12% | 12.9% | 5.79% | 2.73% | 8.64% | -5.27% |
| CC(=O)N1CCC(C(=O)NCCN2CCC(C)CC2)CC1 | -1.98% | 9.72% | 11.4% | -1.43% | -3.6% | 4.86% | 18.1% | -2.5% | 4.21% | 5.13% | -3.45% |
